Test results: PubChem BioAssay
“And” between values parts separate entries of the source, which are not always exact repeats. Identical values can stand only once. The source made the active and inactive calls.

Assays:
[1] = A549 cell viability effects, profiling panel, calcein-AM fluorescence, 48 h, basal (AID 1162); conditions: higher = more signal
[2] = adipocyte viability effects, profiling panel, cell-based, 3T3-L1 adipocytes, calcein-AM fluorescence, 48 h, basal (AID 1163); conditions: 3T3-L1 adipocytes viability, higher = more signal
[3] = HepG2 cell viability effects, profiling panel, calcein-AM fluorescence, 48 h, basal (AID 1164); conditions: higher = more signal
[4] = MM1S cell viability effects, profiling panel, calcein-AM fluorescence, 48 h, basal (AID 1165); conditions: higher = more signal;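 note: viability of MM1S multiple myeloma cells under basal unstimulated conditions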
[5] = basal RPMI8226 viability, no added stimulus, profiling panel, cell-based, calcein-AM fluorescence, 48 h, PK04 Diversity Set (AID 1166); conditions: RPMI8226 myeloma viability, higher = more signal;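 note: cells grown under basal conditions without added stimulus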
[6] = basal HepG2 mitochondrial membrane potential changes, profiling panel, cell-based, JC-1 fluorescence, 24 h, 100 nL compound (AID 1167); conditions: higher = more signal
[7] = basal 3T3-L1 adipocyte mitochondrial potential changes, profiling panel, cell-based, JC-1 fluorescence, 3T3-L1 adipocytes, 24 h, 100 nL compound (AID 1168); conditions: JC-1 mitochondrial fluorescence, higher = more signal, called active from +8 up or from −8 down
[8] = basal RPMI8226 mitochondrial membrane potential changes, profiling panel, cell-based, JC-1 fluorescence, 24 h, 100 nL compound (AID 1169); conditions: RPMI8226 myeloma, JC-1 mitochondrial potential fluorescence, higher = more signal
[9] = basal MM1S mitochondrial membrane potential changes, profiling panel, cell-based, JC-1 fluorescence, 24 h, 100 nL compound (AID 1170); conditions: higher = more signal
[10] = A549 lung cancer cell viability effects, profiling panel, resazurin fluorescence, 24 h, PK04 Diversity Set (AID 1171); conditions: higher = more signal, called active from +8 up or from −8 down
Note: test concentration not given here.

SMILES | z-score [1] | z-score [2] | z-score [3] | z-score [4] | z-score [5] | z-score [6] | z-score [7] | z-score [8] | z-score [9] | z-score [10]
C=CCN(CCCC)C(=O)C1N(c2c(Cl)cccc2CO)C(=O)C2C(C(=O)O)C3C=CC21O3 (stereo not given) | -0.313 and -0.498 | 1.21 and 1.63 | -1.25 and -0.852 | 0.96 and 0.468 | -0.497 and -0.251 | -1.04 and -0.518 | -0.291 (inactive) and 0.159 (inactive) | 0.0487 and -0.0566 | 0.488 and 0.599 | -0.822 (inactive) and -0.0069 (inactive)
C[N+](C)(C)CCCCCCNC(=O)[C@@H]1C[C@@H]2C(=O)N[C@@H](CCCC[N+](C)(C)C)C(=O)N2[C@@H]1c1ccc(O)cc1 | 0.602 and 0.107 | -0.266 and -0.25 | 0.284 and -0.812 | 0.814 and -0.514 | -0.587 and 0.392 | -0.367 and -1.19 | 0.608 (inactive) and 0.109 (inactive) | -0.7 and 0.534 | -0.778 and -0.749 | 0.527 (inactive) and 0.818 (inactive)
CO[C@H]1COC(=O)CC=C[C@@H](C)COC(=O)[C@H](CCSC)NC(=O)CC=C[C@@H]1C | -0.875 and -0.577 | 0.584 and 0.153 | -0.442 and 0.338 | 0.0739 and -0.242 | -0.858 and 0.708 | 0.755 and 0.535 | -0.153 (inactive) and 0.157 (inactive) | -0.688 and 0.358 | 0.588 and 1.85 | -0.8 (inactive) and 0.705 (inactive)
C=CC[C@H](O)c1ccc(OCCO)cc1 | -0.168 and -0.248 | -0.219 and -0.258 | -0.267 and 0.456 | 0.842 and -1.08 | -0.252 and -0.209 | -0.301 and -0.603 | -0.315 (inactive) and 0.251 (inactive) | -0.0607 and 0.117 | 0.319 and -0.662 | -0.233 (inactive) and -0.884 (inactive)
C=CCN(CCCC)C(=O)C1N(CCOCCO)C(=O)C2C(C(=O)O)C3C=CC21O3 (stereo not given) | -0.397 and -0.276 | 0.28 and -0.404 | -1.2 and -1.42 | 0.929 and 0.966 | -0.234 and 0.295 | -0.419 and -0.964 | -0.309 (inactive) and -0.776 (inactive) | 0.563 and 0.0271 | 0.0912 and -0.0623 | -0.169 (inactive) and -0.593 (inactive)
CCN1C(=O)[C@H]2[C@H]3[C@H](O)[C@H](O)CC(=NOC[C@@H](O)COCc4ccco4)[C@@H]3CC[C@H]2C1=O | 0.107 and -0.737 | -0.233 and 1.1 | -0.417 and -0.814 | 0.0026 and 0.228 | -1.35 and -1.38 | -0.48 and -0.487 | -0.844 (inactive) and -0.925 (inactive) | 0.0424 and 0.122 | 0.104 and 0.0266 | -0.767 (inactive) and -1.14 (inactive)
CC(C)=CCCC(C)=CCON=C1C[C@@H](O)[C@@H](O)[C@@H]2[C@@H]3C(=O)N([C@@H](C)c4ccccc4)C(=O)[C@@H]3CC[C@H]12 | 0.0319 | 0.2 | 0.446 | -2.88 | -0.0017 | 0.374 | 1.08 (inactive) | 0.0351 | -1.78 | -1.38 (inactive)
Cc1ccc(S(=O)(=O)OC[C@@H]2CN3[C@@H](CC[C@@H](C)[C@@H]3c3ccc(Br)cc3)C(=O)O2)cc1 | -0.251 and 0.0448 | 0.0273 and 0.503 | 0.462 and 0.028 | -0.644 and 0.185 | -0.341 and -0.294 | -0.735 and 0.438 | -0.303 (inactive) and 0.303 (inactive) | -0.883 and -0.68 | 0.925 and 0.523 | -0.474 (inactive) and 0.371 (inactive)
C=CC[C@@H](O)c1ccc(O)c(F)c1 | -0.562 and 0.575 | 0.207 and 0.747 | -0.804 and -0.172 | -1.11 and 1.1 | -0.508 and -1.15 | -1.48 and -0.00596 | -1.3 (inactive) and 1.47 (inactive) | 0.345 and 0.642 | -0.347 and 1.29 | -0.694 (inactive) and 0.0466 (inactive)
C=CCN(C(=O)C(c1cccs1)N(C(=O)/C=C\C(=O)O)c1c(Cl)cccc1CO)C(C)(C)C (stereo not given) | 0.422 and -0.237 | 0.0699 and -0.221 | -0.0685 and 0.369 | 0.221 and 0.0812 | -0.511 and -0.202 | -0.99 and -0.519 | 0.563 (inactive) and 0.497 (inactive) | -0.639 and -0.0626 | 0.923 and 0.231 | -0.493 (inactive) and -0.643 (inactive)
C=CCN(CCCCC)C(=O)C(c1cccs1)N(CCOCCO)C(=O)/C=C\C(=O)O (stereo not given) | 0.457 and 0.414 | 0.314 and -0.158 | 0.341 and 0.976 | 1.85 and 1.71 | 0.025 and 0.586 | 0.69 and -0.139 | 1.03 (inactive) and 0.45 (inactive) | 0.0935 and -0.719 | -0.512 and 0.0846 | -0.186 (inactive) and -0.954 (inactive)
CC(C)[Si]1(C(C)C)OCc2cc(CCCc3cc4c(c(CCc5ccccc5)n3)[Si](C(C)C)(C(C)C)OC4)nc(CCc3ccccc3)c21 | 0.148 and -0.222 | 0.673 and -0.626 | -0.661 and -0.566 | -1.66 and 0.326 | -1.09 and -0.322 | -0.508 and -1.19 | 1.72 (inactive) and -1 (inactive) | -0.152 and 1.02 | -0.38 and -0.852 | 0.576 (inactive) and -0.19 (inactive)
C[N+](C)(C)CCCCNC(=O)[C@H]1C[C@H]2C(=O)N[C@@H](CCCC[N+](C)(C)C)C(=O)N2[C@H]1c1cccc(OCCO)c1 | -0.663 and -0.261 | -0.488 and -0.571 | -1.13 and -0.231 | -0.485 and -1.67 | 0.267 and 0.461 | -1.2 and -0.91 | -0.0125 (inactive) and 0.0612 (inactive) | -0.117 and 0.49 | -0.199 and -0.118 | -0.964 (inactive) and -0.711 (inactive)
CC(CO)N1C(=O)[C@@H]2C3C(=O)OCCC=C[C@H]3OC23C=CCN(c2ccc(Cl)cc2)C(=O)[C@@H]13 (stereo not given in full) | 0.112 and -0.123 | 0.194 and 0.458 | 0.47 and 1.07 | -0.725 and -0.182 | 0.622 and -0.222 | 0.242 and 0.0111 | 0.518 (inactive) and -0.689 (inactive) | 0.0601 and -0.811 | 0.936 and -0.274 | 0.189 (inactive) and 0.557 (inactive)
